Experiment [1] can be described thus: inhibitors of TNFa-induced NFkB p65 translocation, primary screen, imaging, HUVEC, MLSMR starter and 10KST1 sets (AID 438).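 Further: compound added about 3h40 before a 20 min TNFalpha stimulation.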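 On inhibition: signal is the nuclear over cytoplasmic p65 intensity ratio per well.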 Conditions: HUVEC TNFa-induced p65 nuclear translocation; cell count: measured here: nuclei count (cytotoxicity indicator), at 2.08 µM; inhibition: at 2 µM, stronger effect = higher value, 0% TNFa-plus-vehicle, 100% no-TNFa wells.
Experiment [2] can be described thus: reduction of polyQ htt aggregates in cells – imaging, exon1htt(103Q)mCFP cells, high-content imaging, primary screen (AID 483;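 active means visual image review flags a hit and inhibition of aggregation exceeds 20%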;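 further: compound exposure lasted 3 days before fixation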;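 on nuclei count: percent of the per-plate median nuclei count of sample wells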). Conditions: exon1htt(103Q)mCFP cell line, aggregate imaging, at 2 µM; inhibition of aggregation: stronger effect = higher value; nuclei count: measured here: cell count, toxicity.
Experiment [3] is described as follows: endothelial E-selectin expression blockers – imaging, HUVEC, immunofluorescence, MLSMR starter and 10KST1 sets, primary screen (AID 487;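 active means visually confirmed hit in the image check and inhibition above 20%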;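 on inhibition: signal is fraction of cell area covered by stained E-selectin grains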;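 on nuclei count: 100% = median nuclei count of all wells on the same plate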). Conditions: HUVEC TNFalpha-induced E-selectin immunofluorescence imaging, at 2 µM; inhibition: stronger effect = higher value; nuclei count: measured here: cell number, toxicity.
Experiment [4] has as its target Voltage-gated potassium channel subunit beta-2 (Rattus norvegicus) (UniProt P62483). Briefly: inhibitors of rat Kvbeta2 reductase activity – biochemical, NADPH fluorescence, primary screen (AID 622;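 active means fluorescence slope higher than the sample average by over 3 SD, cut at about -0.22 in these data, passing the limit was not always enough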;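 further: slope of raw intensity against log time taken from 70 to 1610 s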). Conditions: recombinant KvBeta, 4-cyanobenzaldehyde reduction, at 10 µM, stronger effect = higher value.
Experiment [5] shares this target. As to the kind of experiment: enhancers of rat Kvbeta2 NADPH turnover – biochemical, NADPH fluorescence, primary screen (AID 623;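 active means NADPH fluorescence slope more negative than the mean of all samples by about 3 SD, 99.7% confidence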;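 further: fluorescence intensity change per second fitted from 20 to 320 s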). Conditions: Recombinant KvBeta, NADPH fluorescence decrease slope, 10 min; at 10 µM; stronger effect = lower value.
Experiment [6] deals with Alpha-2C adrenergic receptor (Homo sapiens) (UniProt P18825). As to the kind of experiment: compounds altering alpha2C-coupled GIRK flux – cell-based, HEK293 alpha2C/GIRK1/2, thallium flux, primary screen (AID 624;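 active means fluorescence slope after compound addition differing from the mean of all screened samples at 99.7% confidence, in either direction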;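 further: slope of fluorescence ratio to pre-addition baseline per second over 15 to 24 s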). Conditions: thallium flux BTC fluorescence, at 10 µM, actives lie on both sides.
Alpha-2C adrenergic receptor (Homo sapiens), sequence (P18825 whole entry, looked up): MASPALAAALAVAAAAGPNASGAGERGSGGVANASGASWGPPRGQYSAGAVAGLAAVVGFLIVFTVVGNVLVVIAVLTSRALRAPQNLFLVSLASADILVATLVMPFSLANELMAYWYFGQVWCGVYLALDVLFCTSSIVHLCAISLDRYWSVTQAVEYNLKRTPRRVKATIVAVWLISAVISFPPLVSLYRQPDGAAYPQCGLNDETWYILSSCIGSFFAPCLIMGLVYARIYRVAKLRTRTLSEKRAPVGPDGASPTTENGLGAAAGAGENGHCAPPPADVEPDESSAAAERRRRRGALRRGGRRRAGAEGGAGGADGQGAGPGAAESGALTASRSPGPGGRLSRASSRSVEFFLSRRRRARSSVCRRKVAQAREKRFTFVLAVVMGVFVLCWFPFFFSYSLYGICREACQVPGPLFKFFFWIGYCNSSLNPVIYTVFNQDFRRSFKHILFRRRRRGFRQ
Experiment [7] in a line: blockers of RIG-like receptor reporter activation – cell-based, Sendai virus stimulus, luciferase, 10K MLSCN set, TLR/RLR signaling modifier project, primary screen (AID 602276;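 active means inhibition at or above 50% at 10 µM; inactive means inhibition below 50%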;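 further: firefly luciferase from ISG56 promoter only with Renilla not read in this screen; 0% = Sendai virus plus DMSO and 100% = medium plus DMSO without virus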). Conditions: HEK293 RL24 IRF3 luciferase reporter, at 10 µM, stronger effect = higher value. Background: In a reporter assay the amount or activity of a reporter protein is the signal.
The nature of experiment [8]: TLR3 IRF3 reporter activation blockers – cell-based, poly I:C stimulus, luciferase, 10K MLSCN set, primary screen (AID 602277;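 active means inhibition of the reporter signal at or above 50%; inactive means inhibition below 50%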). Conditions: HEK293-TLR3 RL24 IRF3 luciferase reporter, at 10 µM, stronger effect = higher value.

The values that follow come from PubChem BioAssay.

Calls of active or inactive are those of the source.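 How the source made its calls, unless noted: active means inhibition above 20% together with a positive visual image hit; inconclusive means visual image hit but inhibition not above 20%; inactive means no visual image hit.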

Voltage-gated potassium channel subunit beta-2 (Rattus norvegicus), sequence (P62483 whole entry, looked up): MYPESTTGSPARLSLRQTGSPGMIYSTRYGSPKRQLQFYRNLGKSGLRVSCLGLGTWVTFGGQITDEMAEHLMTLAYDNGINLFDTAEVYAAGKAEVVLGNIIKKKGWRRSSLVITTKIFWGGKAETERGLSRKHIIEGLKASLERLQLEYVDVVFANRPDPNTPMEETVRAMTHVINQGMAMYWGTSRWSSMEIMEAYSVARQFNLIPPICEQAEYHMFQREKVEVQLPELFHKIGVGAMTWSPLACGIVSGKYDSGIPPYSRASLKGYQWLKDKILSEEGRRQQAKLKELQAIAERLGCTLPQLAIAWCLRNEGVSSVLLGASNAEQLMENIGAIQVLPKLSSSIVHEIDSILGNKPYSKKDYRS

With `Cc1cc(C)n(-c2nc3nonc3nc2-n2nc(C)cc2C)n1`, the cell count in experiment [1] amounted to 797. Also, the inhibition is -15.2% (inactive) in experiment [1], -20.5% (inactive) in experiment [3], 11.8% (inactive) in experiment [7] and 27.1% (inactive) in experiment [8]. Moreover, in experiment [2], the inhibition of aggregation is -2.2% (inactive). Besides, the nuclei count in experiment [2] came to 110%; in experiment [3], 106%. Moreover, the fluorescence slope in experiment [4] was -0.416 (inactive). For the same molecule, the NADPH fluorescence slope in experiment [5] was -2e-05 (inactive). In experiment [6], the slope is 0.00318 (inactive).

Take `CC/C(O)=C(/C#N)c1nnc2n1CCCCC2`: the cell count in experiment [1] was 446. Further, the inhibition in experiment [1] is 3.6% (inactive); in experiment [3] it was 47.8% (inactive); in experiment [7], 7.71% (inactive); in experiment [8], 11.5% (inactive). Moreover, in experiment [2], the inhibition of aggregation was -9.6% (inactive). For the same molecule, the nuclei count amounted to 115% in experiment [2] and 86.1% in experiment [3]. In experiment [4], the fluorescence slope is -0.608 (inactive). In experiment [5], the NADPH fluorescence slope was -2e-05 (inactive). Further, in experiment [6], the slope was 0.00604 (inactive).

`CCC(C)(C)n1nnnc1C(c1cc2cc(OC)ccc2[nH]c1=O)N1CCc2ccccc21` (centres undefined): the cell count in experiment [1] stood at 411. The inhibition in experiment [1] was -18.4% (inactive); in experiment [3], -14.8% (inactive); in experiment [7] it was 14.9% (inactive); in experiment [8] it was 29.5% (inactive). The inhibition of aggregation in experiment [2] is 9.8% (inactive). Further, the nuclei count worked out at 100% in experiment [2] and 116% in experiment [3]. Further, the fluorescence slope in experiment [4] was -0.592 (inactive). In experiment [5], the NADPH fluorescence slope was -4.5e-05 (inactive). For the same molecule, in experiment [6], the slope is 0.0033 (inactive).

Turning to `CC1=CCC(C(C)(C)NC(=O)c2ccccc2)C/C1=N\O` (centres undefined), the cell count in experiment [1] came to 313. In addition, the inhibition in experiment [1] was 2% (inactive); in experiment [3], -6.2% (inactive); in experiment [7] it was 17.1% (inactive); in experiment [8] it was 20.6% (inactive). Further, in experiment [2], the inhibition of aggregation was -4.5% (inactive). Besides, the nuclei count turned out to be 89.1% in experiment [2] and 120% in experiment [3]. In experiment [4], the fluorescence slope is -0.624 (inactive). Further, in experiment [5], the NADPH fluorescence slope is -1.5e-05 (inactive). For the same molecule, the slope in experiment [6] is 0.00574 (inactive).

Regarding `Cc1ccc(Cn2c(NCCc3ccccc3)nc3c2c(=O)n(C)c(=O)n3C)cc1`, the cell count in experiment [1] is 368. Also, the inhibition in experiment [1] was 6.8% (inactive); in experiment [3], -203% (inactive); in experiment [7], 34.6% (inactive); in experiment [8], 29.6% (inactive). The inhibition of aggregation in experiment [2] is 6.1% (inactive). The figures for the nuclei count in experiment [2] and in experiment [3] were 98.7% and 108%, respectively. Besides, in experiment [4], the fluorescence slope was -0.597 (inactive). Moreover, the NADPH fluorescence slope in experiment [5] was -6.3e-06 (inactive). Also, the slope in experiment [6] was 0.00517 (inactive).

Take `CCOC(=O)C1CCN(C(=O)CCCCn2c(=O)[nH]c3ccccc3c2=O)CC1`: in experiment [1], the cell count is 517. Further, the inhibition in experiment [1] was -8.6% (inactive); in experiment [3], -54.8% (inactive); in experiment [7], 0.817% (inactive); in experiment [8], -29.5% (inactive). The inhibition of aggregation in experiment [2] was -27.5% (inactive). Further, the figures for the nuclei count in experiment [2] and in experiment [3] were 100% and 126%, respectively. Besides, in experiment [4], the fluorescence slope is -0.563 (inactive). In experiment [5], the NADPH fluorescence slope was 3.1e-05 (inactive). In experiment [6], the slope is 0.00611 (inactive).

Consider `CC1C=CC(C)C(C(=O)O)C1C(=O)O` (centres undefined), for which, in experiment [1], the cell count was found to be 543. Besides, the inhibition in experiment [1] was -4.4% (inactive); in experiment [3] it was -15.8% (inactive); in experiment [7], 7.99% (inactive); in experiment [8], 41.3% (inactive). Moreover, the inhibition of aggregation in experiment [2] is 13% (inactive). Moreover, the nuclei count came to 46.5% in experiment [2] and 96% in experiment [3]. The fluorescence slope in experiment [4] was -0.476 (inactive). Further, the NADPH fluorescence slope in experiment [5] is -5.7e-05 (inactive). For the same molecule, in experiment [6], the slope was 0.00278 (inactive).

Regarding `COc1ccccc1N1C(=O)CCC1(C#N)c1ccccc1` (centres undefined), the cell count in experiment [1] was found to be 567. For the same molecule, the inhibition is 6.9% (inactive) in experiment [1], -30.3% (inactive) in experiment [3], -5.14% (inactive) in experiment [7] and 9.48% (inactive) in experiment [8]. The inhibition of aggregation in experiment [2] was -0.9% (inactive). Further, the nuclei count in experiment [2] was determined as 87.7%; in experiment [3], 72.2%. Further, in experiment [4], the fluorescence slope is -0.62 (inactive). The NADPH fluorescence slope in experiment [5] is 6e-06 (inactive). In addition, the slope in experiment [6] is 0.0062 (inactive).

With `CS(=O)(=O)N(Cc1ccccc1)c1ccc(C(=O)N2CCOCC2)cc1`, in experiment [1], the cell count was 297. Besides, the inhibition is 11.6% (inactive) in experiment [1], 41.9% (inactive) in experiment [3], -11.4% (inactive) in experiment [7] and 0.146% (inactive) in experiment [8]. Also, the inhibition of aggregation in experiment [2] is 23% (inactive). Moreover, the figures for the nuclei count in experiment [2] and in experiment [3] were 91.2% and 96.9%, respectively. In addition, the fluorescence slope in experiment [4] is -0.516 (inactive). The NADPH fluorescence slope in experiment [5] was -1.2e-05 (inactive). Moreover, the slope in experiment [6] is 0.00702 (inactive).

As to `Nc1ccc(C(=O)OCCCc2nc3ccccc3[nH]2)cc1`, in experiment [1], the cell count came to 366. Moreover, the inhibition in experiment [1] is -2.2% (inactive); in experiment [3], 9% (inactive); in experiment [7], -17.1% (inactive); in experiment [8] it was -17.7% (inactive). In addition, the inhibition of aggregation in experiment [2] is 10.5% (inactive). Besides, the nuclei count in experiment [2] came out at 95.7%; in experiment [3], 92.5%. Besides, in experiment [4], the fluorescence slope is -0.589 (inactive). Besides, the NADPH fluorescence slope in experiment [5] is -5.8e-05 (inactive). The slope in experiment [6] is 0.00614 (inactive).

Take `COc1ccc(C2N(C(=O)c3ccccc3)CCN2C(=O)c2ccccc2)cc1`: in experiment [1], the cell count came out at 488. Besides, the inhibition was -13.6% (inactive) in experiment [1], -13.7% (inactive) in experiment [3], 7.08% (inactive) in experiment [7] and 24.3% (inactive) in experiment [8]. Also, in experiment [2], the inhibition of aggregation is -2.8% (inactive). Moreover, the nuclei count came out at 71.9% in experiment [2] and 92.4% in experiment [3]. The fluorescence slope in experiment [4] is -0.427 (inactive). Also, the NADPH fluorescence slope in experiment [5] was -7.3e-05 (inactive). Moreover, the slope in experiment [6] is 0.00622 (inactive).

For `COc1ccc(C2CC(=O)C3=C(C2)Nc2ccccc2N(C(=O)C2CC2)C3c2cccnc2)cc1OC` (centres undefined), the cell count in experiment [1] was determined as 683. Moreover, the inhibition is -10.9% (inactive) in experiment [1], 0.8% (inactive) in experiment [3], 10.6% (inactive) in experiment [7] and 17.6% (inactive) in experiment [8]. Further, the inhibition of aggregation in experiment [2] was -43.4% (inactive). Also, the nuclei count in experiment [2] was determined as 87.2%; in experiment [3] it was 98.6%. The fluorescence slope in experiment [4] is -0.367 (inactive). For the same molecule, in experiment [5], the NADPH fluorescence slope was 7.5e-06 (inactive). Besides, the slope in experiment [6] was 0.00392 (inactive).

`COC(=O)[C@@H](NC(=O)NCc1ccccc1Cl)C(C)C`: in experiment [1], the cell count is 732. The inhibition is 8.4% (inactive) in experiment [1], 15.5% (inactive) in experiment [3], 4.11% (inactive) in experiment [7] and 32.6% (inactive) in experiment [8]. Further, in experiment [2], the inhibition of aggregation is -23.1% (inactive). Moreover, the nuclei count in experiment [2] is 100%; in experiment [3], 109%. For the same molecule, the fluorescence slope in experiment [4] was -0.469 (inactive). In addition, the NADPH fluorescence slope in experiment [5] was -2.9e-05 (inactive). Further, the slope in experiment [6] is 0.00402 (inactive).

On to `Cc1cc(=O)n(C)c(=O)n1CCCNc1ccccc1`, for which the cell count in experiment [1] came to 489. Besides, the inhibition in experiment [1] was -13.1% (inactive); in experiment [3], -19.5% (inactive); in experiment [7], -2.79% (inactive); in experiment [8], 6.15% (inactive). Further, in experiment [2], the inhibition of aggregation is -3% (inactive). Moreover, the nuclei count in experiment [2] is 126%; in experiment [3] it was 113%. Besides, the fluorescence slope in experiment [4] is -0.333 (inactive). For the same molecule, the NADPH fluorescence slope in experiment [5] is -3.7e-05 (inactive). The slope in experiment [6] is 0.00566 (inactive).

The term inhibition denotes the relative decrease from the control value, in per cent.
